This is a sample that favours compounds with a hit; in the whole collection about 12% have one here.
SARS PLpro yeast – inhibitors of SARS-CoV papain-like protease in yeast. S. cerevisiae expressing SARS-CoV PLpro, growth rescue. Potency, µM (series often up to 32.9 µM), for the others: at the highest dose activity, positive = growth rescue, hits mostly activators. hit rate 0.19% among 330,000; calls by dose curve; further: 0% is about no effect; nearly all actives have a fitted effect of over 55% in size
Pf growth 96h – P. falciparum growth inhibition at 96 hour, primary screen for plastid delayed-death inhibitors. P. falciparum luciferase reporter growth, 96 h. Potency, µM (doses to about 28.7 µM), for inactives: at the highest dose activity change, negative = inhibition, hits mostly inhibitors. hit rate 6.9% among 320,000; further: on the % scale 0 is the no-effect control and ±100 the full control effect
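Two parasite generations (96 h, 37 C, 5% CO2) of compound exposure in infected erythrocytes (0.05% parasitemia, 2% hematocrit). Luciferase-reporter P. falciparum; decreased luminescence indicates inhibited growth, aimed at apicoplast-acting delayed death.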
AMA1-RON2 inh – inhibitors of Plasmodium falciparum AMA1-RON2 interaction | AlphaScreen AMA1-biotinylated RON2 peptide binding | hit rate 0.2% among 360,000 | AID 720542 | Potency, µM (doses to about 58.2 µM), without a hit: at the highest dose activity change, negative = inhibition, most hits filed as inhibitors;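 further: 0% = vehicle wells and -100% = peptide control; nearly all actives have a fitted effect of over 45% in size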
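AMA1 (3D7) with his tag at 25 nM final met compounds first, then biotinylated RON2 peptide at 25 nM; detection used donor plus acceptor beads, 10 µg/mL apiece, read by AlphaScreen after 30 min at room temperature.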
Pf growth 48h – P. falciparum growth inhibition at 48 hours (one generation). P. falciparum luciferase growth in erythrocytes, 48 h. Potency, µM (titrated, usually from 28.7 µM), inactives show at the highest dose activity change, negative = inhibition, usual class: inhibitors. hit rate 5.9% among 310,000. AID 504832; further: on the % scale 0 is the no-effect control and ±100 the full control effect
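Read-out is firefly luciferase luminescence from an integrated reporter in P. falciparum, so falling signal marks reduced parasite growth. Infected erythrocytes were at 2% hematocrit and 0.1% parasitemia (final) in Albumax-supplemented RPMI 1640.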
HCV inh – HCV inhibition; Huh7.5.1 HCVcc-Cre infection, luciferase reporter, 44 h; Potency, µM (series often up to 41.8 µM), inactives show top-dose activity change, negative = inhibition, usual class: inhibitors; hit rate 3.4% among 340,000; AID 651820; further: on the % scale 0 is the no-effect control and ±100 the full control effect
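After 44 h co-culture of compound, cells and HCVcc-Cre (~0.5 moi), substrate is added for 15 min at room temperature and luciferase measured over 15 sec. Cells were seeded at 1,000/well and pre-cultured 4 h.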
NS1 inh – inhibitors of influenza NS1 protein function. Potency, µM (series often up to 46.1 µM), inactives show at the highest dose activity, positive = more growth. hit rate 0.4% among 270,000. AID 2326; calls by dose curve; further: actives are rising curves; nearly all actives have a fitted effect of over 50% in size
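OD600 was taken as the measure of yeast growth restored by compound in an NS1-expressing S. cerevisiae strain. Cells had been washed out of glucose medium and diluted 1:100 into galactose -URA medium, pH 6.0.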
An asterisk follows results filed as active; ? = inconclusive; . = not tested or not shown; [ ] = remark or other dose. Unless noted, the call rests on the fitted dose curve; in most records, active means well fitted curve in the direction sought with a large enough effect; inconclusive means small, poorly fitted or top-dose-only effect, or another doubt; inactive means no such curve, though single readings can be large; an effect the other way counts as inactive or inconclusive. Potency means the concentration at half of the fitted maximal effect.

SMILES	SARS PLpro yeast	Pf growth 96h	AMA1-RON2 inh	Pf growth 48h	HCV inh	NS1 inh
c1ccc(Cn2c[n+](Cc3ccccc3)c3ccccc32)cc1	5%	6.6µM*	-2%	?	17%	-16%
COC(=O)c1nc(N)sc1-c1ccc(Cl)cc1	3%	?	22%	9%	-8%	.
Cn1c2ccccc2c(=O)c2cc(C#Cc3ccc(N)cc3)ccc21	-17%	?	-6%	56%	?	20%
CC(=O)Nc1ccc(N2C(=O)c3ccc(S(=O)(=O)c4ccc(C(=O)O)cc4)cc3C2=O)cc1	-4%	0%	-18%	12µM*	13%	12%
CC(C)CN1CCC(=O)N(CCSc2ccc(Br)cc2)CC1	-4%	?	28%	93%	40%	-4%
CCN(CC)S(=O)(=O)c1cc(NC(=O)CCNC(=O)c2ccco2)ccc1C	?	6.6µM*	0%	9.3µM*	14%	?
COc1ccc(OCCOc2ccc(N(C)S(=O)(=O)c3ccccc3)cc2)cc1	2%	-20%	3%	?	11µM*	.
O=C1N/C(=N/S(=O)(=O)Cc2ccccc2)S/C1=C/c1ccc2c(c1)OCO2	3%	1%	0%	-27%	-4%	-2%
CS(=O)(=O)N(CC(O)Cn1c2ccccc2c2ccccc21)c1ccccc1 (stereo not given)	3%	?	-4%	?	1%	-43%
COc1ccc(C2=NOC(c3nnc(-c4ccccc4)o3)C2)cc1 (stereo not given)	.	.	58%	.	7%	.
O=C(O)c1cccc(NC(=O)C23CC4CC(C2)CC(n2cnc(Cl)n2)(C4)C3)c1	7%	?	12%	.	16%	9%
CN(CCC1CCOCC1)C(=O)CC1C(=O)NCCN1C/C=C/c1ccccc1 (stereo not given)	1%	40%	-5%	-2%	8%	1%
O=C1[C@@H]2[C@H](C(=O)N1CC(O)COCc1ccccc1)C1C=C[C@H]2C1 (stereo not given in full)	.	.	3%	.	36%	.
CC(NC(=O)c1ccc(OC2CCN(Cc3ccccn3)CC2)cc1)c1nccs1 (stereo not given)	4%	13µM*	68%	-12%	-4%	6%
CN1CCCN(C(=O)c2c(F)cccc2Cl)CC1	-2%	-24%	2%	9%	7%	2%
Clc1nc2ccccc2cc1/C=N/Nc1nc2ccccc2[nH]1	-11%	?	98%	0.52µM*	-9%	4%
COc1ccc(/C=N/NC(=O)CSc2nnc(CCCc3ccc(OC)c(C)c3)o2)cc1	4%	1%[5.75 µM]	-5%	?	-14%	7%
O=c1c2[nH]c3ccccc3c2nc2n1CCS2	0%	32%	-16%	10%	8%	.
CN(CC(=O)Nc1ccccc1Br)C(=O)c1cccc(S(=O)(=O)N2CCc3ccccc32)c1	.	.	-7%[11.6 µM]	.	?	.
CC1=CC(C)(C)N2C(=O)C3(C(C#N)=C(N)Oc4cc(C)oc(=O)c43)c3cccc1c32 (stereo not given)	-2%	15µM*	-8%	?	?	-47%
C=CCn1c(SCC(=O)NCC2CCCO2)nc2scc(-c3ccco3)c2c1=O (stereo not given)	?	.	-18%	?	?	?
O=C(/C=C/c1ccc(F)cc1)NC(=S)NC1CCCCC1	3%	3.3µM*	1%	?	3%	-4%
CNC(=O)c1ccccc1NC(=O)C1CC(=O)N(C(C)C)C1 (stereo not given)	2%	69%	15%	13%	7%	9%
O=C(N/N=C/c1cc([N+](=O)[O-])ccc1O)C12CC3CC(CC(C3)C1)C2	?	34%	90%	8.3µM*	?	.
CCOc1ccccc1-c1nc(-c2ccc(NC(=O)c3ccc(Br)o3)cc2)no1	-6%	29%	4%	2.9µM*	?	-6%
